D1 PAM – enhances dopamine response at the human D1 receptor; HEK293 TREx D1 cells, calcium flux, dopamine EC20 potentiation; potentiation, % at 10 µM; actives 0.036% (n = 360,000); AID 504651; in the data active means potentiation above about 30%; further: 0% is about no effect
D1 agonist – agonists of human D1 dopamine receptor. P21728. HEK293 T-REx D1 cells, calcium flux, agonist mode. activation, % at 2 µM. actives 1% (n = 360,000); further: 0% is about no effect
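Agonism was scored from calcium flux recorded over 180 s (1 read/s) after pintool compound addition, following a 10-cycle baseline. Cells were inducible force-coupled HEK293 TREx D1, plated overnight at 30 C and loaded with no-wash calcium dye.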
TRHR enhancer – TRH receptor (human) allosteric enhancement | P34981 | TRHR cells, fluo-8 calcium fluorescence, EC20 TRH enhancement | enhancement, % at 2 µM | actives 0.66% (n = 360,000) | AID 493056; in the data active means enhancement above about 30%; further: 0% is about no effect
Target sequence (P34981 whole entry, looked up): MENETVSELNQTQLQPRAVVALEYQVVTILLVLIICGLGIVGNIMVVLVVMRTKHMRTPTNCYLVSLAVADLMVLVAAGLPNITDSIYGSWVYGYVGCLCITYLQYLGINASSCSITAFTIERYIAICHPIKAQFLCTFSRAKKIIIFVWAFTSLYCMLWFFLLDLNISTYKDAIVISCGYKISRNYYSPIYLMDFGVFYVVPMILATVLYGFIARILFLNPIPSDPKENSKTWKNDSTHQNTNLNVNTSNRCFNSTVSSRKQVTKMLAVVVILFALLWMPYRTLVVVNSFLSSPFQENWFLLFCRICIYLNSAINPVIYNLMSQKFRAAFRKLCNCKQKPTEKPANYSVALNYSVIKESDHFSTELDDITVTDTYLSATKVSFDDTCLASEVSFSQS
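Enhancer read-out: after compound pinning and an initial kinetic agonist-mode read, an EC20 of TRH (10 nM final) was injected and fluo-8 calcium signal (Ex 480/Em 530) followed at 1 s/cycle for 100 cycles in TRHR-expressing cells.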
TRHR agonist – activates the human TRH receptor | P34981 | TRHR cells, calcium flux fluo-8, FDSS agonist mode | activation, % at 2 µM | actives 0.18% (n = 360,000) | AID 493084; further: 0% is about no effect
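TRHR-expressing cells, plated overnight in medium with 10% serum, were loaded with fluo-8 calcium dye at room temperature. After a 10 s baseline, library compound was pin-added and calcium release was recorded kinetically (ex 480/em 530) as agonist response.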
D1 antagonist – antagonists of human D1 dopamine receptor; P21728; HEK293 TREx D1 cells, calcium flux, dopamine EC80; stronger effect = lower value; activity change, negative = inhibition, % at 10 µM; actives 3.2% (n = 360,000); in the data active means activity change below about -30%; further: on the % scale 0 is the no-effect control and ±100 the full control effect
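Allosteric or orthosteric antagonism assessed as attenuation of the calcium response to EC80 dopamine, added 180 s after compound, in induced HEK293 Trex D1 cells loaded with no-wash calcium dye.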
* hit, by the source's call; nt = not tested or not shown. An excerpt weighted towards active compounds, which were near 4.7% of everything screened. Unless noted, no stated cut-off is given here; in the data, active means activation above about 30%; inactive means the rest.

SMILES | D1 PAM | D1 agonist | TRHR enhancer | TRHR agonist | D1 antagonist
CCc1ccc(CN(C(=O)Nc2cccc(Cl)c2)c2ccccn2)cc1 | 0 | 31* | 2 | -2 | -19
CSc1cc2c(s1)c1cnn(Cc3ccccc3F)c(=O)c1n2C | 38* | 4 | -8 | -1 | 7
O=c1c(Cl)c(Cl)cnn1Cc1nnc(-c2ccccc2Br)o1 | 19 | 236* | 39* | 1 | -24
CCOC(=O)Cc1csc(NC(=S)NC(=O)c2ccccc2Br)n1 | -4 | 61* | 5 | 13 | -27
O=C(NC1CCCCC1)c1ccc(Cn2c(SCc3cccc(F)c3)nc3cccnc32)cc1 | 0 | 0 | 4 | -1 | -65*
Cc1cccc(N2CCN(C(=O)CCC(=O)N3CC(C)Oc4ccc(C)cc43)CC2C)c1 (stereo unspecified) | 10 | 3 | 0 | -1 | 4
CC(CCc1ccccc1)NC(=O)C1CCCN(C(=O)c2cc3sccc3n2C)C1 (stereo unspecified) | -9 | 1 | -13 | -2 | -39*
O=C(c1ccccc1)c1ccc(OCC(O)CNCc2ccc(F)cc2)cc1 (stereo unspecified) | -3 | 52* | 10 | 2 | -18
CCOC(=O)c1ccccc1NC1c2ccccc2C(=O)N1C1CCN(C(=O)OCC)CC1 (stereo unspecified) | 2 | 12 | 5 | 0 | 3
CCN(CC)CCCN(Cc1cc2cc3c(cc2[nH]c1=O)OCO3)C(=S)NCCOC | -4 | 2 | 5 | 0 | 2
Cc1cc(OCC(O)CN(CCO)CCO)ccc1Cl (stereo unspecified) | 7 | 1 | -4 | 0 | 10
CCOC(=O)C1CCN(C(=O)C2CCN(S(=O)(=O)c3cc(Cl)ccc3OCC)CC2)CC1 | 1 | -1 | 5 | 0 | -2
Cc1cc(C)nc(NCCC(=O)O)n1 | -8 | 9 | 1 | 1 | -58*
Cc1ccc(C2=NS(=O)(=O)N(C)C(C(=O)NC(C)c3ccccc3)=C2)cc1 (stereo unspecified) | -6 | 3 | 0 | 0 | -43*
O=C(COc1ccc(F)cc1)Nc1ccc2nc(SCc3ccccc3)sc2c1 | 0 | 5 | -3 | 1 | -4
O=S(=O)(c1ccc(Cl)cc1)N(Cc1ccccn1)Cc1ccccn1 | -3 | 3 | -5 | -1 | 3
CCC(C)NC(=O)c1cnn(-c2ccc(Cl)cc2)c1C1CCN(C(=O)OC(C)(C)C)CC1 (stereo unspecified) | -4 | -1 | -7 | -1 | -1
O=C(CN1CCCCCCC1)N/N=C/c1ccccc1F | -5 | -1 | 4 | -1 | -39*
N#Cc1nc(Cc2ccccc2)oc1NCc1ccccc1Cl | -5 | 9 | 10 | -1 | -37*
Cc1c(C(=O)Nc2cccc(F)c2)sc2nc(-c3cc4ccccc4oc3=O)[nH]c(=O)c12 | 4 | -1 | 4 | 0 | -36*
CCOC(=O)C1CCN(Cc2cn3c(-c4ccc(OC)cc4)nnc3s2)CC1 | 1 | 0 | -1 | 0 | -6
Cc1cc(Cl)c(S(=O)(=O)N2CCCC2)cc1OCC(=O)NC1CCCCC1 | -1 | 5 | -7 | 0 | -13
CCOc1ccc(NC(=O)c2cc(S(=O)(=O)N3CCN(c4ccccc4F)CC3)ccc2F)cc1 | 1 | 0 | 1 | 0 | -3
CN(CC(=O)Nc1ccc(F)cc1)C(=O)CSc1nc2ncc(Cl)cc2[nH]1 | 10 | -2 | -1 | 0 | 3
CCc1ccc(CN2CCCC(CNC(=O)c3cc(OC)cc(OC)c3)C2)cc1 (stereo unspecified) | 0 | 9 | -4 | 0 | -37*
O=C(OCC(=O)N1CCN(c2ccccc2)CC1)c1ccccc1[N+](=O)[O-] | -16 | 3 | 1 | 0 | -36*
CCOC(=O)c1sc(N2C(=O)c3oc4cc(C)c(C)cc4c(=O)c3C2c2ccc(C)cc2)nc1C (stereo unspecified) | -4 | 0 | 0 | 0 | -23
O=C(CSc1nc(-c2ccccc2)nn1C(=O)c1ccccc1)Nc1cccc([N+](=O)[O-])c1 | -2 | 15 | 19 | 0 | -34*
COc1ccc(NC(=O)CSc2oc(-c3ccco3)nc2S(=O)(=O)c2ccccc2)c(OC)c1 | 0 | 4 | 7 | 0 | 5

Source: PubChem
